Screens: PubChem, National Center for Advancing Translational Sciences (NCATS)
KB-V1 cytotox: kills drug-selected multidrug resistant KB-V1 cells | KB-V1 MDR cells viability, CellTiter-Glo, 72 h | Potency, µM (highest dose often 46.1 µM), most hits filed as cytotoxic | actives 3.4% (n = 400,000) | AID 1347076; further: on the % scale 0 is the no-effect control and ±100 the full control effect; nearly all actives have a fitted effect of over 60% in size
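KB-V1, DMEM (no phenol red) + 10% FBS; cpd pin-transferred, titration series; 72 h, 37 degrees C; CellTiter-Glo, luminescence. Data normalized, curve-fit.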
HT1080 IDH1KD tx: kills HT-1080 cells with IDH1 knockdown; HT-1080 IDH1 knockdown viability, ATP luminescence, 48 h; actives 2% (n = 360,000); Potency, µM (highest dose often 46.1 µM), for the others: top-dose activity, negative = toxicity, hits mostly cytotoxic;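 further: 0% = DMSO wells and -100% = cell-free medium wells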
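Viability of IDH1-knockdown HT-1080 fibrosarcoma cells was assessed by CellTiter-Glo after 48 h at 37 °C with titrated compound; concentration-effect curves were classified by fit quality and response size.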
ATXN2 expr inh: ATXN2 expression inhibition. HEK-293 ATXN2-luciferase reporter, luminescence, 24 h. Potency, µM (series often up to 57 µM), for inactives: at the highest dose activity change, negative = inhibition, actives largely listed as inhibitors. actives 0.72% (n = 360,000); further: on the % scale 0 is the no-effect control and ±100 the full control effect; nearly all actives have a fitted effect of over 55% in size
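qHTS (up to 57 uM final) was run with 24 h compound exposure of reporter cells at 37 °C. Each well was multiplexed: SteadyGlo luminescence measured ATXN2-luciferase expression after a fluorogenic Gly-Phe-AFC viability readout (25 uM final).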
S2 tox: viability counter-screen for ATXN expression inhibitors; actives 0.49% (n = 400,000); AID 651635; S2 cells (HEK-293 line with an ATXN2-luciferase reporter) viability, CellTiter-Fluor protease fluorescence, 24 h; Potency, µM (highest dose often 56.7 µM), usual class: cytotoxic; further: nearly all actives have a fitted effect of over 40% in size
KB-3-1 tox: KB-3-1 parental cell cytotoxicity; KB-3-1 viability, CellTiter-Glo ATP luminescence, 72 h; actives 1.4% (n = 400,000); Potency, µM (series often up to 46.1 µM), hits mostly cytotoxic; further: on the % scale 0 is the no-effect control and ±100 the full control effect; nearly all actives have a fitted effect of over 60% in size
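KB-3-1 parental drug-naive adenocarcinoma cells in DMEM/10% FBS, incubated 72 h at 37 C with pin-transferred compounds across a concentration series. Viability by CellTiter-Glo luminescence; concentration-response curves fitted after normalization.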
HT1080NT lethal: kills 2HG-producing HT-1080-NT fibrosarcoma cells | HT-1080-NT fibrosarcoma viability, CellTiter-Glo ATP luminescence, 48 h | Potency, µM (highest dose often 46.1 µM), inactives show at the top dose activity, negative = less viability, hits mostly cytotoxic | actives 1.6% (n = 360,000) | AID 686970;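 further: NT is the 2HG producing partner of a matched IDH1 knockdown line; 0% = DMSO-treated cells and -100% = media-only wells without cells; nearly all actives have a fitted effect of over 55% in size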
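HT-1080-NT; 750 cells/well; 5% FBS RPMI; 48 h compound, 37 degrees C; CellTiter-Glo luminescence; curve fitting and curve-class assignment.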
Starred values were filed as active, the others as inactive; i = inactive; ? = inconclusive; . = not tested or not shown; [ ] = another dose, or the depositor's remark. The list is not random: actives were taken first. Their share in the collection is about 6.2%. The call rests on the fitted dose curve; in most records, active means well fitted curve in the direction sought with a large enough effect; inconclusive means small, poorly fitted or top-dose-only effect, or another doubt; inactive means no such curve, though single readings can be large; an effect the other way counts as inactive or inconclusive. Potency means the concentration at half of the fitted maximal effect.

SMILES	KB-V1 cytotox	HT1080 IDH1KD tx	ATXN2 expr inh	S2 tox	KB-3-1 tox	HT1080NT lethal
O=C(CSc1nc(-c2ccc(F)cc2)cc(C(F)(F)F)n1)NCc1ccccc1	i	.	-18%	i	i	.
COCCNC(=O)C1(C)CCCN(Cc2ccc(C)c3ccccc23)C1 (centres undefined)	i	-17%	?	?	i	-8%
Cc1cc2c(cc1C)N[C@]1(C[C@H]3CCCC(=O)N4CC[C@@H](C1)[C@@H]34)C(=NCc1ccccc1)N2	i	.	.	.	i	.
CN1CCC(=C2c3ccccc3CCc3sccc32)CC1	?	?	-20%	?	i	18µM*
COc1ccc2nccc(/C=C/c3ccc(N(C)C)cc3)c2c1	i	.	.	.	i	.
O=C(NN1CCOCC1)c1cc(-c2ccccc2)nc2ccccc12	i	12%	-2%	i	i	-4%
C=CCn1c(C)cc(C(=O)Cn2ncc(Cl)c(Cl)c2=O)c1C	?	3.3µM*	?	35µM*	?	?
CN=C(Nc1ccc2c(c1)OCO2)SC1CC(=O)N(c2ccccc2)C1=O (centres undefined)	18µM*	-12%	-3%	i	i	-15%
COc1cc(OC)c2nc(-c3cc4c(c(OC)c3)OCCN(C(=O)C(C)c3n[nH]c(=O)c5ccccc35)C4)cc(C)c2c1 (centres undefined)	.	.	.	i	.	.
Nc1c(C(=O)N/N=C/c2ccc([N+](=O)[O-])cc2)cnn1-c1ccccc1	i	0%	3%	i	i	28%
Cc1c(C=O)c(C=O)c(C)n1Cc1ccccc1	?	4.1µM*	?	.	?	8.2µM*
COC(=O)c1ccc2nc(-c3ccco3)c(Cc3ccc(OC)cc3C)n2c1	i	16µM*	-5%	?	i	?
CSc1ncccc1C(=O)OCC(=O)NC1CC1	i	5%	0%	i	i	1%
COC(=O)c1cccc(Nc2c3c(nc4ccccc24)CCC3)c1	18µM*	16µM*	-31%	i	21µM*	21µM*
COc1ccc(C(CNC(=O)c2cccc(NC(=O)c3cccs3)c2)N2CCCC2)cc1 (centres undefined)	21µM*	-9%	-5%	?	i	-5%
CCOc1ccc(NC(=O)N2CCc3ccccc3C2)cc1	i	12%	6%	i	i	9%
COc1ccccc1OCC(=O)NNC(=O)C1CCN(c2ncnc3sc(C)c(C)c23)CC1	i	-19%	.	?	i	-15%
Cc1ccc2nc3c(c(C(=O)O)c2c1)CCC3	i	2%[9.24 µM]	2%	i	i	1%
Cc1cc(CCCOc2c(C)cc(-c3noc(C(F)(F)F)n3)cc2C)on1	.	.	-10%	i	.	.
COc1ccc(CCNC(=O)c2c(C)nn(-c3ccc(F)cc3)c2-n2cccc2)c(OC)c1OC	12µM*	.	?	.	?	.
CN1CC[C@@]23c4ccccc4N[C@H]1[C@]21CCN(C)[C@@H]3Nc2ccccc21	.	.	.	i	.	.
O=C(c1ccc2c(c1)N(Cc1ccc(Cl)cc1)C(=O)c1ccccc1S2=O)N1CCOCC1 (centres undefined)	i	.	-17%	i	i	.
O=C(Nc1ccc2c(c1)OCCO2)C(c1ccnc2ccccc12)N1CCN(C/C=C/c2ccccc2)CC1 (centres undefined)	?	15µM*	?	?	?	?
CCCn1c2ccccc2c2cnn(CC(=O)NCCc3ccc(OCC)cc3)c(=O)c21	i	.	10%	i	i	.
CC(C)C[C@H]1CNC(=O)C(=O)N1CC1CCN(CCc2ccccc2)CC1	i	8%	-2%	i	i	6%
SMILES	KB-V1 cytotox	HT1080 IDH1KD tx	ATXN2 expr inh	S2 tox	KB-3-1 tox	HT1080NT lethal
Nc1ccc2nc(-c3ccc(N)c(Cl)c3)[nH]c2c1	i	-9%	-9%	?	i	-21%
O=C(COc1ccccc1)N1CCN(c2nnc(-c3ccccc3)c3ccccc23)CC1	4.1µM*	-23%	-31%	i	?	?
CN(C)CCCNc1ncnc2oc(-c3ccccc3)c(-c3ccccc3)c12	i	23µM*	2%	i	?	?
O=[N+]([O-])c1ccc(O)c(C2=NNC(c3ccccc3F)C2)c1 (centres undefined)	?	?	?	i	?	21µM*
Fc1cccc(NC(=S)NNc2c3ccccc3nc3ccccc23)c1	?	21µM*	-13%	?	?	?
Cc1cc(NC(=O)Nc2ccc(C)c(C)c2)no1	i	-4%	9%	i	i	29µM*
CCOc1ccc(S(=O)(=O)N2CCN(C(=O)c3ccco3)CC2)cc1	i	12%	1%	i	i	2%
CCOc1ccc(NC(=O)C2CCCCN2S(=O)(=O)c2ccccc2)cc1 (centres undefined)	?	-14%	46%	i	?	2%
O=C(NCc1ccccc1)C1Cc2c(-c3ccc(Cl)cc3)ccnc2O1 (centres undefined)	1.5µM*	0.73µM*	1%	i	5.8µM*	?
COc1cc(OC)cc(C(=O)Nc2ccc3nc4c(c(Nc5ccc(OC)c(OC)c5)c3c2)CCCC4)c1	i	.	20µM*	28µM*	i	.
CC(c1ccccc1)N1CCn2c(nc3cc(NC(=O)NC4CCCCC4)ccc32)C1 (centres undefined)	i	?	-9%	i	?	16µM*
Cc1cc(N2CCN(C(C(=O)NC3CCCC3)C(C)C)CC2)c2ccccc2n1 (centres undefined)	?	-1%	.	.	i	-15%
O=C(NCc1ccccc1Cl)c1ccccc1Oc1ccccc1	13µM*	9%	1%	i	i	8%
CCOC(=O)[C@@H](N)CCC(=O)N[C@@H](CSCc1ccccc1)C(=O)N[C@@H](C(=O)OCC)c1ccccc1	.	.	-2%	.	.	.
COc1ccc(Cl)cc1N(C)C(=O)Cc1noc2ccc(C)cc12	i	.	-8%	i	i	.
Cc1ccc2nc(-c3ccc(C#N)cc3)c(Cc3cccc(Cl)c3)n2c1	i	26µM*	-11%	i	i	?
CCCN1C(=O)c2ccc(C(=O)NCc3ccco3)cc2C1=O	i	-17%	8%	i	i	-14%
COc1ccccc1-c1cc(C(=O)NC(C)c2ccccc2)no1 (centres undefined)	21µM*	?	3%	i	i	23%
